# Hits are enriched below; roughly 1.2% of the tested compounds scored in any of these assays.
# RGS7-Gao: modulates binding of RGS7 to human Galphao. P09471. Multiplexed bead flow cytometry; actives lie on both sides. binding response (% of control), % at 10 µM. actives 0.35% (n = 220,000); in the data active = binding response below about 49% or above about 150%; inconclusive = no clear call, values can overlap the other calls; inactive = in between;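 note: fluorescent Galphao held in activated GDP-AlF4 state binding bead-coupled RGS7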
# Target sequence (P09471 whole entry, looked up): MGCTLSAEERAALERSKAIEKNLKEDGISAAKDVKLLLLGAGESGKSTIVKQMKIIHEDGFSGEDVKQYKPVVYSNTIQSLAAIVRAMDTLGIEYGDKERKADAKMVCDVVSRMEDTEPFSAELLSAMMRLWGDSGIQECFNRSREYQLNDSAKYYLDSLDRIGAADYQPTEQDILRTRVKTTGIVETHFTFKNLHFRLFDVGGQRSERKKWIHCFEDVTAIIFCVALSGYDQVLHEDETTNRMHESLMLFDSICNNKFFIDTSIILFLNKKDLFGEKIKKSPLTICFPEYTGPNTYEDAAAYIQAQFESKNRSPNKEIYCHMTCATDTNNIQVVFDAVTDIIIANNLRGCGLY
# RGS4-Gao reg: human RGS4-Galphao interaction regulation | P09471 | Multiplexed bead flow cytometry, RGS4-Galphao binding; actives lie on both sides | AID 1415 | actives 0.33% (n = 220,000) | binding response (% of control), % at 10 µM; in the data active = binding response below about 49% or above about 150%; inactive = in between;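 note: fluorescent Galphao activated with aluminum fluoride binding bead-coupled RGS4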
# RGS16-Gao HTS: RGS16-Galphao interaction regulator (human). bead-based flow cytometry RGS16-Galphao binding, fluorescence; actives lie on both sides. binding response (% of control), % at 10 µM. actives 0.38% (n = 220,000). AID 1441;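 note: Galphao activated by GDP with aluminum fluoride before binding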
# Target sequence (O15492 whole entry, looked up): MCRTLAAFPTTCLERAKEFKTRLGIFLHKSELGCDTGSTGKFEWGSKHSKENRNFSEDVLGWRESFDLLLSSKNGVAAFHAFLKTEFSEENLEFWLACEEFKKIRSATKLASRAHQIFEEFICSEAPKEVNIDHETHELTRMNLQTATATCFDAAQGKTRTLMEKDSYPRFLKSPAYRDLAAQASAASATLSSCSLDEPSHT
# Target sequence (P09471 whole entry, looked up): as the sequence (P09471 whole entry, looked up) above
# GSH fluor: compound fluoresces at 488/530 nm on GSH beads; GSH beads flow cytometry, compound fluorescence 488/530 nm; stronger effect = higher value; fluorescence (KMESF) at 10 µM; actives 0.25% (n = 190,000); in the data active = fluorescence above about 89;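 note: glutathione beads carrying GST-tagged Bcl family fusion proteins plus one bare bead set; values are compound well signal with DMSO vehicle wells as background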
# Avidin bead fluor: compound fluoresces at 488/530 nm on avidin beads; actives 0.38% (n = 220,000); fluorescence (KMESF) at 10 µM; compound fluorescence 488/530 nm, flow cytometry; stronger effect = higher value; in the data active = fluorescence above about 47
# RGS8-Gao: regulators of human RGS8-Galphao interaction; multiplexed bead flow cytometry, RGS8-Galphao binding; actives lie on both sides; response (percent of control binding), % at 10 µM; actives 0.34% (n = 220,000); AID 1423; in the data active = response below about 60% or above about 140%; inactive = in between;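 note: Galphao activated as the GDP aluminium fluoride complex binding bead-coupled RGS8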
# RGS4-Gao HTS: RGS4-Galphao interaction regulator (human); actives 99% (n = 1,600); multiplexed bead flow cytometry, RGS–Galpha-o binding; shares compounds with RGS16-Gao HTS; AID 1504; RGS4–Galpha-o binding response, % at 10 µM;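 note: fluorescently labeled Galpha-o bound to GDP with aluminium fluoride binding biotinylated RGS beads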
# Biotin-avidin: counter-screen: compounds disrupting biotin binding to avidin beads; shares compounds with RGS16-Gao HTS; streptavidin beads, fluorescein-biotin binding, flow cytometry; inhibition, % at 10 µM; 1,700 tested, under 10 active;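 active = inhibition above 50%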;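 note: median green fluorescence of gated singlet beads compared with DMSO control wells; 0% = DMSO wells and 100% = complete loss of bead fluorescence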
# RGS8-Gao confirm: RGS8-Galphao interaction regulation, single point confirmation. shares compounds with RGS16-Gao HTS. bead-based flow cytometry RGS8-Galphao binding, fluorescence; actives lie on both sides. binding response (% of control), % at 10 µM. actives 3% (n = 1,700); in the data active = binding response below about 72% or above about 130%; inactive = in between;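 note: Galphao activated as GDP AlF4 complex before binding bead RGS8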
# RGS7-Gao single: RGS7-Galphao interaction regulation, single point confirmation | shares compounds with RGS16-Gao HTS | bead-based flow cytometry RGS7-Galphao binding; actives lie on both sides | response (percent of control binding), % at 10 µM | actives 7.8% (n = 1,700); in the data active = response below about 75% or above about 130%; inactive = in between;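 note: fluorescent Galphao activated with GDP and aluminum fluoride binding bead-coupled RGS7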
# RGS16-Gao single: confirmation of regulators of human RGS16-Galphao interaction; response (% of control binding), % at 10 µM; bead-based flow cytometry, RGS16-Galphao binding; actives lie on both sides; shares compounds with RGS16-Gao HTS; actives 4% (n = 1,700); in the data active = response below about 74% or above about 130%; inactive = in between;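 note: Galphao activated as the GDP aluminium fluoride complex binding bead-coupled RGS16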
# RGS4-Gao confirm: RGS4-Galphao interaction regulation, single point confirmation; actives 4% (n = 1,700); RGS4-Galphao binding, multiplexed bead flow cytometry; actives lie on both sides; binding response (% of control), % at 10 µM; shares compounds with RGS16-Gao HTS; in the data active = binding response below about 74% or above about 130%; inactive = in between
# RGS19-Gao conf: RGS19-Galphao interaction regulation, single point confirmation; bead-based flow cytometry RGS19-Galphao binding; actives lie on both sides; response (percent of control binding), % at 10 µM; actives 5% (n = 1,700); AID 1841; shares compounds with RGS16-Gao HTS; in the data active = response below about 50% or above about 160%; inactive = in between;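 note: 100% = no compound control and 0% = blank background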
# Starred values were filed as active, the others as inactive; ? = inconclusive; . = no result given; + = active, no number; [ ] = another dose, or the depositor's remark. Unless noted, the rule behind the calls is not given here.
SMILES,RGS7-Gao,RGS4-Gao reg,RGS16-Gao HTS,GSH fluor,Avidin bead fluor,RGS8-Gao,RGS4-Gao HTS,Biotin-avidin,RGS8-Gao confirm,RGS7-Gao single,RGS16-Gao single,RGS4-Gao confirm,RGS19-Gao conf
CC(C)CC(=O)/C(=C\c1ccc(Cl)cc1Cl)n1cncn1,51,48*,-1,12,-1,42*,.,1,88,80,87,90,81
CC(C)c1cc(C(=O)OCC(=O)NC(=O)NCc2ccco2)c(O)c(C(C)C)c1,?,103,105,9,9,101,.,.,.,.,.,.,.
O=C(CSc1nnc(Nc2ccccc2)s1)NCc1ccco1,106,104,107,10,12,102,.,.,.,.,.,.,.
Cc1cc(/C=N/Nc2nc(N3CCOCC3)nc(N3CCOCC3)n2)c(C)n1-c1ccccc1,51,27*,28,21,58*,7.9*,.,0,100,101,101,101,113
O=C(Nc1ccccc1)N(C1=NCCC1)c1ccccc1,?,104,103,.,5,101,.,.,.,.,.,.,.
CCOC(=O)COc1nc(-c2ccc(Cl)cc2)cc(-c2ccco2)c1C#N,?,177*[activator],155,.,82*,110,.,0,100,98,100,100,93
O=C(CN1CCC(n2nnc3cc(F)ccc32)CC1)Nc1ccc2c(c1)CCC2,.,.,.,21,.,.,.,2,100,100,99,100,92
CCOc1ccc(C2c3[nH]c4ccccc4c3CCN2CCCn2cccn2)cc1 (configuration not stated),107,103,104,18,5,105,.,.,.,.,.,.,.
Cc1ccc(NC(=O)Nc2ccccc2CC[N+](=O)[O-])cc1,118,117,270,10,21,149*[activator],117*,0,103,101,102,102,94
OCCN(Cc1ccccc1)Cc1cccc(C(F)(F)F)c1,.,.,.,46,.,.,.,1,98,90,96,94,70
O=C(NC(=S)NCCOCc1ccc(Cl)cc1)c1cccnc1,93,89,16*,12,1,67,89*,-2,99,87,96,92,100
CC(C)(C)c1ccc(-c2nc(-c3ccncc3)no2)cc1,89,81,23*,20,3,75,81*,.,.,.,.,.,.
Cc1nnc(NC(=O)c2ccc(C)c(S(=O)(=O)N3CCOCC3)c2)s1,100,101,99,46,6,102,.,.,.,.,.,.,.
Oc1c(Br)cc(Br)cc1/C=N/N1CCN(Cc2ccccc2)CC1,172*[activator],112,103,17,107*,101,112*,-1,104,101,105,102,100
CC(=O)NC(Cc1ccc(O)cc1)C(=O)NN (configuration not stated),?,95,97,16,12,99,.,.,.,.,.,.,.
CCCCN(C)C1=CC2=CC(=C(C#N)C#N)CCC2CC1 (configuration not stated),164*[activator],147,167,57,68*,106,147*,1,112,206*[activator],157*[activator],154*[activator],293*[activator]
CCn1c(SCc2cccc(C(F)(F)F)c2)nnc1-c1ccco1,42*,46*,21,23,11,48*,.,0,99,91,100,99,103
O=C(O)c1nccnc1C(=O)NCCc1c[nH]c2ccccc12,?,101,101,9,12,102,.,.,.,.,.,.,.
O=C(CCC(=O)OCc1ccc(Cl)cc1)Nc1cccc([N+](=O)[O-])c1,46*,51,44,21,2,58*,51*,.,.,.,.,.,.
CN1C(=O)CSc2ccc(NC(=O)N3CCC(N4CCCCC4)CC3)cc21,110,109,278*[activator],59,4,127,109*,-5,98,64*,77,77,65
C[N+](C)(CC#Cc1ccccc1)CC(=O)c1ccc(Cl)cc1,115,114,23*,9,2,84,114*,1,98,99,98,101,98
Cc1cccc(N2CN(Cc3cccnc3)CNC2=S)c1,98,99,105,9,5,104,.,.,.,.,.,.,.
Cc1nnc(Cl)c2nn(-c3ccccc3F)c(C)c12,103,102,105,8,4,101,.,.,.,.,.,.,.
Cc1nnc(SCC(=O)Nc2cc(C(C)(C)C)nn2-c2ccccc2)s1,104,101,112,6,11,103,.,.,.,.,.,.,.
COc1ccc(Oc2c(O)c3ccccc3n(C)c2=O)cc1,17*,9.1*,-92,11,-2,9.0*,.,-3,99,97,97,97,101
SMILES,RGS7-Gao,RGS4-Gao reg,RGS16-Gao HTS,GSH fluor,Avidin bead fluor,RGS8-Gao,RGS4-Gao HTS,Biotin-avidin,RGS8-Gao confirm,RGS7-Gao single,RGS16-Gao single,RGS4-Gao confirm,RGS19-Gao conf
O=C(CSc1nnnn1-c1ccccc1)Nc1ccc(Cl)cc1,96,101,101,24,13,98,.,.,.,.,.,.,.
CCOC(=O)C1CSC(CC(=O)Nc2ccc(OC(F)(F)F)cc2)C(=O)N1 (configuration not stated),?,102,104,.,5,103,.,.,.,.,.,.,.
Nc1n[nH]c(N)c1N=Nc1ccccc1,99,102,108,23,11,100,.,.,.,.,.,.,.
CSCC[C@H](NC(=O)Nc1ccc(OC(F)(F)F)cc1)C(=O)O,?,61,48,.,5,55*,61*,0,102,99,98,102,97
O=C(c1cc([N+](=O)[O-])ccc1N1CCOCC1)N1CCCC1,86,84,16*,9,1,65,84*,-2,101,98,98,102,97
NS(=O)(=O)c1ccc(NC(=S)NCc2ccc(Cl)cc2)cc1,127,101,71,21,3,87,.,.,.,.,.,.,.

# Compound activity from PubChem BioAssay.
